# Records with an inconclusive call do not appear. The source made the active and inactive calls. The calls were made as follows, unless noted: active = hit-call score of the fitted dose curve at least 0.9, where 1 is the maximum; inactive = score below 0.9.
# System: SRY-box transcription factor 2 (SOX2) Protein Expression, Deisenroth Lab, SOX2 (gene 6657)
# Experiment: CCTE_Deisenroth_DEVTOX-GLR_Endo_SOX2: CCTE's DevTox GLR-Endo Assay Evaluation of SRY-box transcription factor 2 (SOX2) Protein Expression, Deisenroth Lab (AID 2284412; active = hit-call score of the fitted dose curve at least 0.9, where 1 is the maximum)
# How it was run: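 Endpoint is percent SOX2-positive cells (SOX2+ count/total cells) minus 0.2% DMSO control, from high-content imaging of fixed, nuclear-stained RUES2-GLR cells. Dosing twice at 24 h intervals over 48 h differentiation, 1 nM–200 uM in 10 points.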
row,SMILES,AC50
1,CCCCOC(=O)c1ccc(O)cc1,152 µM (active)
2,CO[C@H]1/C=C/O[C@@]2(C)Oc3c(C)c(O)c4c(O)c(c(/C=N/N5CCN(C)CC5)c(O)c4c3C2=O)NC(=O)/C(C)=C\C=C\[C@H](C)[C@H](O)[C@@H](C)[C@@H](O)[C@@H](C)[C@H](OC(C)=O)[C@@H]1C,83.6 µM (active)
3,CC/C(=C(/CC)c1ccc(O)cc1)c1ccc(O)cc1,2.78 µM (active)

# System: SRY-box transcription factor 17 (SOX17) Protein Expression, Deisenroth Lab, SOX17 (gene 64321)
# Experiment: CCTE_Deisenroth_DEVTOX-GLR_Endo_SOX17: CCTE's DevTox GLR-Endo Assay Evaluation of SRY-box transcription factor 17 (SOX17) Protein Expression, Deisenroth Lab (AID 2284413)
# How it was run: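 Human RUES2-GLR cells carrying an inducible fluorescent reporter are differentiated in defined media for 48 h and dosed twice, 24 h apart. After fixation and nuclear staining, imaging yields SOX17+ cell percentage relative to 0.2% DMSO-treated differentiated cells.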
SMILES,AC50,outcome
CCCCOC(=O)c1ccc(O)cc1,56.3 µM (active),
CO[C@H]1/C=C/O[C@@]2(C)Oc3c(C)c(O)c4c(O)c(c(/C=N/N5CCN(C)CC5)c(O)c4c3C2=O)NC(=O)/C(C)=C\C=C\[C@H](C)[C@H](O)[C@@H](C)[C@@H](O)[C@@H](C)[C@H](OC(C)=O)[C@@H]1C,70.3 µM (active),
OCCO,,inactive
CC/C(=C(/CC)c1ccc(O)cc1)c1ccc(O)cc1,0.65 µM (active),

# Reference: PubChem BioAssay (EPA / NIEHS)
